This is an account of results in PubChem BioAssay AID463173 (ICCB-Longwood Screening Facility, Harvard Medical School, 2010).

Molecules are shown by their SMILES. Screen size: about 52,000 compounds; about 4,300 (8.3%) were called active. The list comes from a sample in which actives are over-represented; it also holds similar structures and randomly drawn compounds. Values without a mark were called inactive. Rule as the data show it: active = survival mostly below about 52% (no sharp cut-off); inactive = mostly above about 56%.

In the assay the test system is DeltatarO mutant. Put plainly: S. aureus survival, RN4220 and DeltatarO strains – OD600, teichoic acid synthesis inhibitors, primary screen (AID 463173). The following applies: S. aureus RN4220 wild type/DeltatarO growth, OD600, 18 h, hits give low values, screened at 18.75 µg/mL (by protocol).
For `Cc1ccc(CCNC(=O)CCCn2nc(C)c3c(C)n(-c4ccccc4)nc3c2=O)cc1`, the survival was 87%.

Consider `CCN(CC)c1ccc(/C=C2/SC(=O)NC2=O)cc1`, for which the survival is 34% (active).

Regarding `CCOc1ccc(Sc2cc(C(=O)NCCc3ccccc3)c3ccccc3n2)cc1`, the survival was 73%.

With `CCCCN(CCCC)CCNC(=O)Cn1nc(CC)n2c(cc3sc(C)cc32)c1=O`, the survival was 85%.

As for `COc1ccc(-n2c(=O)c3ccccc3n(Cc3ccccc3Cl)c2=O)cc1`, the survival is 110%.

For `COc1ccc(-c2nc3ccc(NS(=O)(=O)c4ccc(Cl)cc4)cc3o2)cc1`, the survival was 23% (active).

As to `C=CCN(C(=O)c1ccc2c(c1)nnn2C)c1ccccc1`, the survival was 97%.

As for `CCn1c(=O)c2cc(C(=O)N(CCN(C)C)Cc3ccccc3)sc2c2ccccc21`, the survival was 77%.

`Cc1ccc2c(c1)c(=O)c1ccccc1n2CCCC(=O)Nc1ccc(Cl)c(Cl)c1`: the survival was 45% (active).

Regarding `CCOC(=O)CSc1nnc2n(-c3ccccc3)c(=O)c3c4c(sc3n12)CC(C(C)(C)C)CC4` (configuration not stated), the survival was 46% (active).

In the case of `CCN(C(=O)CCc1nc(-c2ccc(C)cc2)no1)c1cccc(C(F)(F)F)c1`, the survival was -5% (active).

In the case of `COC(=O)c1scc(-c2ccc(C)cc2)c1S(=O)(=O)N1CCN(c2ccccc2)CC1`, the survival is 72%.

In the case of `O=C(CCS(=O)(=O)c1cc(Br)cc2c1N(C(=O)C1CC1)CC2)NCc1ccccc1Cl`, the survival is 100%.

On to `CCOc1ccc(NC(=O)Cn2c3ncccc3c(=O)n2-c2ccc(CC)cc2)cc1`, for which the survival was 85%.

As for `O=c1c2sccc2n(Cc2cc(=O)n3ccccc3n2)c(=O)n1-c1cc(F)ccc1F`, the survival is 69%.

In the case of `CCOC(=O)Cn1cc2c(c1-c1ccc(Cl)cc1)c(=O)n(C)c(=O)n2C`, the survival was 60%.

Turning to `CCCn1c(=O)c2sccc2n2c(CCCC(=O)NCc3ccccc3)nnc12`, the survival was 83%.

On to `COc1ccc(Br)cc1CNC(=O)CCCn1c(=O)c2cccn2c2cccnc21`, for which the survival was 106%.

Consider `COc1cc(C)ccc1OCCSc1nc2ccc(NC(=O)c3cccs3)cc2s1`, for which the survival was 72%.

In the case of `Cc1ccc2oc(C(=O)Nc3cccc(Cl)c3)cc(=O)c2c1`, the survival is 92%.

Consider `CCc1ccc(CNC(=O)COc2cc(=O)n(CC)c3ccccc23)cc1`, for which the survival is 55%.

As to `O=C(Cn1cc(C(=O)c2ccco2)c2ccccc21)Nc1ccccc1Cl`, the survival is 80%.

As to `CCOC(=O)c1noc2ncnc(Nc3cccc(C(F)(F)F)c3)c12`, the survival is 92%.

As for `COc1ccccc1CNC(=O)C(NS(=O)(=O)c1ccc2c(c1)CCN2C(C)=O)C(C)C` (configuration not stated), the survival was 79%.

Take `CN(C)c1ccc(NC(=O)Cn2nnc3sc4c(c3c2=O)CCC(C(C)(C)C)C4)cc1` (configuration not stated): the survival is 79%.

`Cc1ccc(-c2nc(S(=O)(=O)c3ccccc3)c(SCC(=O)NC3CCCCC3)o2)cc1`: the survival was 43% (active).

With `COc1ccc(NC(=O)Nc2nnc(N3CCCCCC3)s2)cc1`, the survival is 72%.

On to `CCOC(=O)c1cc2c(=O)n3ccccc3nc2n(C)c1=NC(=O)c1c(-c2ccccc2Cl)noc1C`, for which the survival was 141%.

Take `O=C(O)COCC(=O)Nc1ccc2c(c1)CCC2`: the survival was 103%.

On to `COc1ccc(NC(=O)CCSc2nc(-c3ccco3)cc(C(F)(F)F)n2)cc1OC`, for which the survival was 50%.

For the compound `Cc1nc(C)c(CCNS(=O)(=O)c2ccc(C)c(C)c2)s1`, the survival was 97%.

As for `COc1ccc2oc(=O)c(C(=O)N3CCC(C(N)=O)CC3)cc2c1`, the survival is 79%.

In the case of `O=C(CSc1nc2c([nH]c3ccccc32)c(=O)n1-c1ccccc1)N1CCCCCC1`, the survival is 95%.

For the compound `O=C(O)CNC(=O)c1sc2ccccc2c1Cl`, the survival is 84%.

For the compound `CC(=O)Nc1ccc(NC(=O)c2oc3c(c2C)-c2nn(Cc4ccccc4Cl)cc2CC3)cc1`, the survival is 61%.

Consider `CCCCNC(=O)C1CCN(c2nc(OC)nc(OC)n2)CC1`, for which the survival was 83%.

Consider `O=[N+]([O-])c1cc(-c2nc(-c3ccccc3)no2)ccc1NCc1cccnc1`, for which the survival is 47% (active).

On to `COc1ccc2oc(=O)c(C(=O)NCCc3c(C)[nH]c4c(C)cccc34)cc2c1`, for which the survival is 47% (active).

In the case of `CCN(CC)S(=O)(=O)c1ccc(NC(=O)c2ccccc2)cc1`, the survival was 77%.

As for `Cc1ccsc1CN(Cc1ccco1)C(=O)c1ccc(Cl)cc1`, the survival was 34% (active).

Take `COc1ccc(NC(=O)Nc2nnc(C)s2)cc1`: the survival was 91%.

For `N#Cc1ccc(NC(=O)c2cc(-c3cccc(Cl)c3)on2)cc1`, the survival is 71%.

Turning to `Cc1[nH]c2c(C)cccc2c1CCNC(=O)c1cc2ccccc2oc1=O`, the survival was 86%.

With `Cc1cccc(N2CCN(C(=O)c3cn(C4CCCCC4)c(=O)c4c3c3ccccc3n4C)CC2)c1C`, the survival was 115%.

With `COc1cc(NC(=O)CSc2nc(-c3ccc(C(C)C)cc3)no2)cc(OC)c1`, the survival is 91%.

As for `Cc1ccc(S(=O)(=O)N2CCN(Cc3ccc4c(c3)OCO4)CC2)cc1`, the survival is 70%.

Turning to `Cc1cc(C)nc(NCC(C)c2ccccc2)n1` (configuration not stated), the survival was 81%.

With `CCS(=O)(=O)N1CCc2cc(C(=O)NCc3ccc(Cl)cc3)ccc21`, the survival is 92%.

As to `CCOC(=O)c1c(Oc2ccc(OC)cc2)nnc(-c2ccccc2)c1-c1ccccc1`, the survival was 75%.

On to `COc1ccccc1CNC(=O)CCn1c(=O)c2cccn2c2cccnc21`, for which the survival is 80%.

In the case of `Cc1ccc(NC(=O)Nc2cn(CC(C)C)c(=O)c3ccccc23)cc1N(C)C`, the survival was 78%.

As for `O=C(CSc1nc(-c2ccccc2)no1)N1CCCCC1`, the survival was 39% (active).

As for `Cc1ccc2c(c1)c1c3n2CCN(C(=O)c2ccc(C(F)(F)F)cc2)C3CCC1` (configuration not stated), the survival is 44%.

With `COc1cccc(-c2cc(C(=O)N3CCN(c4ccc(F)cc4)CC3)no2)c1`, the survival is 44% (active).

For the compound `O=C(Cn1ncn2c(cc3ccccc32)c1=O)NCc1ccc(F)cc1`, the survival is 104%.

With `CCN1c2ccccc2-n2cccc2C12CCN(C(=O)Nc1ccccc1Br)CC2`, the survival is 91%.

As for `COc1ccccc1NC(=O)c1nc(SCc2ccc(F)cc2)ncc1Cl`, the survival is 77%.
